Source: PMC7862700, “An all-to-all approach to the identification of sequence-specific readers for epigenetic DNA modifications on cytosine”

Each sequence was assayed against ETV1 (Homo sapiens, UniProt P50549 1-477) (assay: DAPPL (digital affinity profiling via proximity ligation, sequencing); 10 mM Tris-HCl pH 7.5, 50 mM NaCl, 1 mM DTT, 4% glycerol, room temperature, 30 min; GST-TFs on glutathione beads, 16-mer random dsDNA library, 0.1% formaldehyde crosslink after washing; high values mean tight binding). Conditions: protein: recombinant; tags: N-terminal GST; dsDNA, one strand shown.
Chain of ETV1 (P50549 whole entry, the tested form may be a part): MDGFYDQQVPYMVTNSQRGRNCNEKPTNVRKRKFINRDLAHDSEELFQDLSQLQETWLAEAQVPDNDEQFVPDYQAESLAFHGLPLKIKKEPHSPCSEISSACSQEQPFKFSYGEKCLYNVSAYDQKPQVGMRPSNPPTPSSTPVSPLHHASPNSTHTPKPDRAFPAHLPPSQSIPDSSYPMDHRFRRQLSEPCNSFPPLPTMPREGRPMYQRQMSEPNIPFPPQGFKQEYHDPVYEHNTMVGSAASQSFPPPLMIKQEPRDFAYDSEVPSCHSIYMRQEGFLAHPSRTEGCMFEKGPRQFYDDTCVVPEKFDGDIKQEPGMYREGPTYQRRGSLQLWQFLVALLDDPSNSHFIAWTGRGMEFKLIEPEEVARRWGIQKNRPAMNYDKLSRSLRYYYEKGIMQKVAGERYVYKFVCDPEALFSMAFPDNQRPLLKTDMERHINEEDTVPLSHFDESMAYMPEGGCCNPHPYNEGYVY
How it was run: (§1)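 After expression in yeast as GST fusions, human transcription factors were bound to glutathione beads, DNA-barcoded and mixed with a tag-only sample. The pools were incubated with 200 nmole of a 16-mer random double-stranded DNA library in Tris/NaCl/DTT/glycerol buffer (30 min, room temperature), washed and crosslinked with 0.1% formaldehyde. Proximity ligation with BsaI/T4 ligase ran for 1 h at 37 °C, before PCR amplification and sequencing on an Illumina NextSeq500. Binding signal is a hexamer's read frequency for a factor divided by its frequency for the tag-only sample.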

Row | Sequence | binding signal
1 | GATGAA | 1.27 fold enrichment (6-mer frequency, TF over GST control)
2 | TGCGTA | 1.24 fold enrichment (6-mer frequency, TF over GST control)
3 | CTTGTT | 1.31 fold enrichment (6-mer frequency, TF over GST control)
4 | TCGACG | 1.05 fold enrichment (6-mer frequency, TF over GST control)
5 | TATCTG | 1.2 fold enrichment (6-mer frequency, TF over GST control)
6 | TCGTAC | 1.18 fold enrichment (6-mer frequency, TF over GST control)
7 | GAAAAC | 1.13 fold enrichment (6-mer frequency, TF over GST control)
8 | ACTCGC | 1.15 fold enrichment (6-mer frequency, TF over GST control)
9 | GGATCC | 1.14 fold enrichment (6-mer frequency, TF over GST control)
10 | GCTCGT | 1.15 fold enrichment (6-mer frequency, TF over GST control)
11 | CCTGGG | 1.16 fold enrichment (6-mer frequency, TF over GST control)
12 | CTCGGT | 1.15 fold enrichment (6-mer frequency, TF over GST control)
13 | TCTGTA | 1.28 fold enrichment (6-mer frequency, TF over GST control)
14 | AAGCAC | 1.14 fold enrichment (6-mer frequency, TF over GST control)
15 | CACGCG | 1.09 fold enrichment (6-mer frequency, TF over GST control)
16 | CGCTAG | 1.03 fold enrichment (6-mer frequency, TF over GST control)
17 | ACACGA | 1.1 fold enrichment (6-mer frequency, TF over GST control)
18 | TGCGTT | 1.02 fold enrichment (6-mer frequency, TF over GST control)
19 | CACTGG | 1.22 fold enrichment (6-mer frequency, TF over GST control)

Row | Sequence | binding signal
20 | TAAGCC | 1.14 fold enrichment (6-mer frequency, TF over GST control)
21 | TGGTAG | 1.05 fold enrichment (6-mer frequency, TF over GST control)
22 | ACCGTC | 1.19 fold enrichment (6-mer frequency, TF over GST control)
23 | GCACGA | 1.05 fold enrichment (6-mer frequency, TF over GST control)
24 | CCACAA | 1.19 fold enrichment (6-mer frequency, TF over GST control)
25 | GAAAAA | 1.09 fold enrichment (6-mer frequency, TF over GST control)
26 | AAGCAA | 1.08 fold enrichment (6-mer frequency, TF over GST control)
27 | ATCATA | 1.08 fold enrichment (6-mer frequency, TF over GST control)
28 | CATGAA | 1.08 fold enrichment (6-mer frequency, TF over GST control)
29 | CTCCAT | 1.3 fold enrichment (6-mer frequency, TF over GST control)
30 | TCCACG | 1.08 fold enrichment (6-mer frequency, TF over GST control)
31 | ATGCTG | 1.06 fold enrichment (6-mer frequency, TF over GST control)
32 | TTACGA | 1.16 fold enrichment (6-mer frequency, TF over GST control)
33 | TCCACC | 1.13 fold enrichment (6-mer frequency, TF over GST control)
34 | TGCCGA | 1.14 fold enrichment (6-mer frequency, TF over GST control)
35 | ACTCGA | 1.33 fold enrichment (6-mer frequency, TF over GST control)
36 | TGAAAA | 1.01 fold enrichment (6-mer frequency, TF over GST control)
37 | AACAGC | 1.11 fold enrichment (6-mer frequency, TF over GST control)

What follows are sequences tested against T1, ERF (Homo sapiens, UniProt P50548 1-548) in the same assay as above. Conditions: protein: recombinant; tags: N-terminal GST; dsDNA, one strand shown.
T1 sequence: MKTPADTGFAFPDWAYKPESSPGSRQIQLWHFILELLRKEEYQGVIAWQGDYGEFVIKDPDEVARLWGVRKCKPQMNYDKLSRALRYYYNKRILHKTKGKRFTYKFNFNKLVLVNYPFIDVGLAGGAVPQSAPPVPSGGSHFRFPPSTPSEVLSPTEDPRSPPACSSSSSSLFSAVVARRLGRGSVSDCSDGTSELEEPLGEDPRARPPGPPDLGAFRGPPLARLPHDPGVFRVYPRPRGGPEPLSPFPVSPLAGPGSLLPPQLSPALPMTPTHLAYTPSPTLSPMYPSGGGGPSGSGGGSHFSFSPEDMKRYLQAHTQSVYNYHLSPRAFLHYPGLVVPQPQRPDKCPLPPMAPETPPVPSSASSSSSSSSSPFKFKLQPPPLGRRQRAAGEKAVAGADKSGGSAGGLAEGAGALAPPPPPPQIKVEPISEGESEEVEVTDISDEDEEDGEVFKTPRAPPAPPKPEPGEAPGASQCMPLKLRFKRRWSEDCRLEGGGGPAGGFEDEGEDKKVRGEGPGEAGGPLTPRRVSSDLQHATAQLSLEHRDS
How it was run: as §1

Row | Sequence | binding signal
38 | GATGAA | 1.17 fold enrichment (6-mer frequency, TF over GST control)
39 | TGCGTA | 1.15 fold enrichment (6-mer frequency, TF over GST control)
40 | CTTGTT | 1.17 fold enrichment (6-mer frequency, TF over GST control)
41 | TCGACG | 1.02 fold enrichment (6-mer frequency, TF over GST control)
42 | TATCTG | 1.2 fold enrichment (6-mer frequency, TF over GST control)
43 | TCGTAC | 1.01 fold enrichment (6-mer frequency, TF over GST control)
44 | GAAAAC | 1.11 fold enrichment (6-mer frequency, TF over GST control)
45 | ACTCGC | 1.17 fold enrichment (6-mer frequency, TF over GST control)
46 | GGATCC | 1.06 fold enrichment (6-mer frequency, TF over GST control)
47 | GCTCGT | 1.2 fold enrichment (6-mer frequency, TF over GST control)
48 | AAAGGT | 1.07 fold enrichment (6-mer frequency, TF over GST control)
49 | CTCGGT | 1.14 fold enrichment (6-mer frequency, TF over GST control)
50 | TCTGTA | 1.16 fold enrichment (6-mer frequency, TF over GST control)
51 | AAGCAC | 1.19 fold enrichment (6-mer frequency, TF over GST control)
52 | CGCTAG | 1.08 fold enrichment (6-mer frequency, TF over GST control)
53 | ACACGA | 1.15 fold enrichment (6-mer frequency, TF over GST control)
54 | TGCGTT | 1.2 fold enrichment (6-mer frequency, TF over GST control)
55 | CACTGG | 1.17 fold enrichment (6-mer frequency, TF over GST control)

Row | Sequence | binding signal
56 | TAAGCC | 1.15 fold enrichment (6-mer frequency, TF over GST control)
57 | TGGTAG | 1.11 fold enrichment (6-mer frequency, TF over GST control)
58 | ACCGTC | 1.25 fold enrichment (6-mer frequency, TF over GST control)
59 | GCACGA | 1.13 fold enrichment (6-mer frequency, TF over GST control)
60 | CCACAA | 1.24 fold enrichment (6-mer frequency, TF over GST control)
61 | GAAAAA | 1.08 fold enrichment (6-mer frequency, TF over GST control)
62 | AAGCAA | 1.01 fold enrichment (6-mer frequency, TF over GST control)
63 | ATCATA | 1.12 fold enrichment (6-mer frequency, TF over GST control)
64 | CATGAA | 1.02 fold enrichment (6-mer frequency, TF over GST control)
65 | CTCCAT | 1.37 fold enrichment (6-mer frequency, TF over GST control)
66 | TCCACG | 1.03 fold enrichment (6-mer frequency, TF over GST control)
67 | ATGCTG | 1.16 fold enrichment (6-mer frequency, TF over GST control)
68 | CTGGGT | 1.07 fold enrichment (6-mer frequency, TF over GST control)
69 | TTACGA | 1.06 fold enrichment (6-mer frequency, TF over GST control)
70 | TCCACC | 1.25 fold enrichment (6-mer frequency, TF over GST control)
71 | ACTCGA | 1.33 fold enrichment (6-mer frequency, TF over GST control)
72 | TGAAAA | 1.04 fold enrichment (6-mer frequency, TF over GST control)
73 | AACAGC | 1.15 fold enrichment (6-mer frequency, TF over GST control)

These sequences were tested against T2, ETV3L (Homo sapiens, UniProt Q6ZN32 1-361) in the same assay as above. Conditions: protein: recombinant; tags: N-terminal GST; dsDNA, one strand shown.
T2 sequence: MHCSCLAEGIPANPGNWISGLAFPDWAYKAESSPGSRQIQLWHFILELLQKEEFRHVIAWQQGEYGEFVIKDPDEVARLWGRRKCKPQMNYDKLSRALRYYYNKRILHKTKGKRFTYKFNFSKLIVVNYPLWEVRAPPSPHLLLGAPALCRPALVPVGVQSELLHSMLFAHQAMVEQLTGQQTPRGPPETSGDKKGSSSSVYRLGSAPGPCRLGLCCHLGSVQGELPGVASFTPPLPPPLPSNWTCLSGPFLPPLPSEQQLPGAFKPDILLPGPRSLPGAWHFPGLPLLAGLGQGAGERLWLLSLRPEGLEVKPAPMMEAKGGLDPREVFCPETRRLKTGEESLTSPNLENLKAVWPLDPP
How it was run: as §1

Row | Sequence | binding signal
74 | GATGAA | 1.25 fold enrichment (6-mer frequency, TF over GST control)
75 | TGCGTA | 1.17 fold enrichment (6-mer frequency, TF over GST control)
76 | TGGGTT | 1.17 fold enrichment (6-mer frequency, TF over GST control)
77 | CTTGTT | 1.17 fold enrichment (6-mer frequency, TF over GST control)
78 | TCGACG | 1 fold enrichment (6-mer frequency, TF over GST control)
79 | TATCTG | 1.41 fold enrichment (6-mer frequency, TF over GST control)
80 | GAAAAC | 1.13 fold enrichment (6-mer frequency, TF over GST control)
81 | ACTCGC | 1.08 fold enrichment (6-mer frequency, TF over GST control)
82 | GGATCC | 1.15 fold enrichment (6-mer frequency, TF over GST control)
83 | GCTCGT | 1.23 fold enrichment (6-mer frequency, TF over GST control)
84 | CCTGGG | 1.22 fold enrichment (6-mer frequency, TF over GST control)
85 | AAAGGT | 1.03 fold enrichment (6-mer frequency, TF over GST control)
86 | CTCGGT | 1.12 fold enrichment (6-mer frequency, TF over GST control)
87 | TCTGTA | 1.24 fold enrichment (6-mer frequency, TF over GST control)
88 | AAGCAC | 1.2 fold enrichment (6-mer frequency, TF over GST control)
89 | CACGCG | 1.22 fold enrichment (6-mer frequency, TF over GST control)
90 | CGCTAG | 1.06 fold enrichment (6-mer frequency, TF over GST control)
91 | ACACGA | 1.04 fold enrichment (6-mer frequency, TF over GST control)
92 | TGCGTT | 1.11 fold enrichment (6-mer frequency, TF over GST control)

Row | Sequence | binding signal
93 | CACTGG | 1.16 fold enrichment (6-mer frequency, TF over GST control)
94 | TAAGCC | 1.2 fold enrichment (6-mer frequency, TF over GST control)
95 | TGGTAG | 1.02 fold enrichment (6-mer frequency, TF over GST control)
96 | ACCGTC | 1.23 fold enrichment (6-mer frequency, TF over GST control)
97 | GCACGA | 1 fold enrichment (6-mer frequency, TF over GST control)
98 | CCACAA | 1.26 fold enrichment (6-mer frequency, TF over GST control)
99 | GAAAAA | 1.16 fold enrichment (6-mer frequency, TF over GST control)
100 | AAGCAA | 1.01 fold enrichment (6-mer frequency, TF over GST control)
101 | ATCATA | 1.12 fold enrichment (6-mer frequency, TF over GST control)
102 | CTCCAT | 1.21 fold enrichment (6-mer frequency, TF over GST control)
103 | TCCACG | 1.18 fold enrichment (6-mer frequency, TF over GST control)
104 | ATGCTG | 1.13 fold enrichment (6-mer frequency, TF over GST control)
105 | CTGGGT | 1.18 fold enrichment (6-mer frequency, TF over GST control)
106 | TTACGA | 1.18 fold enrichment (6-mer frequency, TF over GST control)
107 | TCCACC | 1.22 fold enrichment (6-mer frequency, TF over GST control)
108 | TGCCGA | 1.14 fold enrichment (6-mer frequency, TF over GST control)
109 | ACTCGA | 1.3 fold enrichment (6-mer frequency, TF over GST control)
110 | TGAAAA | 1.07 fold enrichment (6-mer frequency, TF over GST control)
111 | AACAGC | 1.05 fold enrichment (6-mer frequency, TF over GST control)
